PubChem BioAssay (NCATS)
“And” between values parts separate entries of the source, which are not always exact repeats. Identical values can stand only once. Inconclusive results are not listed. The source holds several records for some structures; these can differ, active in one and inactive in another. The source made the active and inactive calls. Unless noted, calls come from the whole dose curve; as a rule, active = well fitted inhibition curve with a large enough effect; inconclusive = small, poorly fitted or top-dose-only effect; inactive = flat fitted curve, though single readings scatter.

How the values were obtained:
[1] = Drug repurposing screens with cells derived from glioblastoma tumor samples (AID 1345199); settings: GBM patient neurospheres viability, ATP luminescence, 48 h; note: nearly all actives have a fitted effect of over 40% in size; note: potency is the fitted concentration of half-maximal effect; for activity, negative = cell killing: % is set by controls: 0 for no effect and ±100 for the full control effect
In short: (§1)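 Four patient lines of CD133+ GBM neurospheres were screened at several concentrations; hits were retested in those lines plus three slower-growing GBM lines, using 48-hour treatment and ATP-based viability.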

astro = control astrocytes; assay: as above; settings: viability, ATP luminescence, 48 h; series mostly up to 45.9 µM
In short: as §1

[2] = biological target: Nuclear receptor subfamily 1 group I member 2 (Rattus norvegicus) (UniProt Q9R1A7); assay: qHTS assay for small molecule activators of the rat pregnane X receptor (rPXR) signaling pathway (AID 651751; call rule not given here; note: 0% is about no effect); settings: rPXR reporter cells, luciferase (One-Glo), 24 h
Chain of Nuclear receptor subfamily 1 group I member 2 (Rattus norvegicus) (Q9R1A7 whole entry, looked up): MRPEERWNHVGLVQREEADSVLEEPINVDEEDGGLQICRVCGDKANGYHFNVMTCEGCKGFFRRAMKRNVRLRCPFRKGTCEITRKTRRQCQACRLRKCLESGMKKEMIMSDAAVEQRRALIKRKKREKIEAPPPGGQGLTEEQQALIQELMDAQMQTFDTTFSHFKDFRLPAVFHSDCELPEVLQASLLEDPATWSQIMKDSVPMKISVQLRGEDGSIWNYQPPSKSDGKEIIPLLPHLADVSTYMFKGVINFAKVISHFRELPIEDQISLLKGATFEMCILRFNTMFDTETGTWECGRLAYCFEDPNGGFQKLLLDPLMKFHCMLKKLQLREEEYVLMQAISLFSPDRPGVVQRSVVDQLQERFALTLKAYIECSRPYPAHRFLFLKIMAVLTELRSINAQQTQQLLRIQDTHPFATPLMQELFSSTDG

[3] = qHTS assay for small molecule activators of the human pregnane X receptor (PXR) signaling pathway (AID 720659; call rule not given here; note: 0% is about no effect); settings: DPX-2 HepG2 CYP3A4-luciferase, 24 h; series mostly up to 92.3 µM
[4] = at 45.9 µM (top of the series), tumour line B
[5] = at 45.9 µM (top of the series), tumour line D
[6] = at 46.1 µM (top of the series), tumour line C
[7] = at 46 µM (top of the series), tumour line A
[8] = at 20 µM (top of the series), tumour line C
[9] = at 21.2 µM (top of the series), tumour line B

Cc1cc(C)c(NC(=O)C[C@H](CC(=O)O)c2cccc3ccccc23)c(C(=O)N2CCC3(CCCC3)CC2)c1
inactive: activity, negative = cell killing [1, 4] -14% | activity, negative = cell killing [1, 5] 2.34% | activity, negative = cell killing [1, 6] -29.7% | Potency (astro)

O=S(=O)(O)CCCS(=O)(=O)O
inactive: activity, negative = cell killing [1, 4] -8.81% | activity, negative = cell killing [1, 5] -10.4% | activity, negative = cell killing [1, 6] -13.4% | Potency (astro)

Oc1ccc(Cl)c2c1CCC2
inactive: activity, negative = cell killing [1, 4] -12.8% | activity, negative = cell killing [1, 5] -3.41% | activity, negative = cell killing [1, 6] -12.7% | Potency (astro)

CO[C@H]1C[C@H](O[C@@H]2/C(C)=C/C[C@@H]3C[C@@H](C[C@]4(CC[C@H](C)[C@@H](C5CCCCC5)O4)O3)OC(=O)[C@@H]3C=C(C)/C(=N/O)[C@H]4OC/C(=C\C=C\[C@@H]2C)[C@]43O)O[C@@H](C)[C@@H]1O
active: Potency ([1]; tumour line A) 10 µM | Potency ([1]; tumour line D) 20 µM
inactive: activity, negative = cell killing [1, 6] -8.72% | Potency (astro)

FC(F)(F)C(F)(F)C(F)(F)C(F)(F)C(F)(F)C(F)(F)F
inactive: activity, negative = cell killing [1, 4] -7.96% | activity, negative = cell killing [1, 5] -23% | activity, negative = cell killing [1, 6] -26.4% | Potency (astro)

CC1CCCCN1CCCOC(=O)c1ccccc1 (configuration not stated)
inactive: activity, negative = cell killing [1, 4] -12.2% | activity, negative = cell killing [1, 5] -13.7% | activity, negative = cell killing [1, 6] -1.82% | Potency (astro)

COc1ccc(/C=N/NC(=O)c2ccncc2)c(C(=O)O)c1OC
inactive: activity, negative = cell killing [1, 4] -18.2% | activity, negative = cell killing [1, 5] 8.03% | activity, negative = cell killing [1, 7] -30.2% | Potency (astro)

Cc1cccc(C)c1NC(=O)NC1=CCCN1C
inactive: activity, negative = cell killing [1, 4] -5.38% | activity, negative = cell killing [1, 5] -0.755% | activity, negative = cell killing [1, 6] 0.0506% | Potency (astro)

O=C(O)c1ccc(OCCn2ccnc2)cc1
inactive: activity, negative = cell killing [1, 4] -11.4% | activity, negative = cell killing [1, 5] -25.4% | activity, negative = cell killing [1, 6] -11.9% | Potency (astro)

CC(C)Cc1ccc([C@@H](C)C(=O)NS(C)(=O)=O)cc1
inactive: activity, negative = cell killing [1, 4] -10.5% | activity, negative = cell killing [1, 5] -14.1% | activity, negative = cell killing [1, 6] -23.4% | Potency (astro)

Cc1nc(NS(=O)(=O)c2ccc(N)cc2)nc(C)c1Br
inactive: activity, negative = cell killing [1, 4] -13% | activity, negative = cell killing [1, 5] -4.79% | activity, negative = cell killing [1, 7] -28.7% | Potency (astro)

NC(=O)OCC(O)COc1ccc(Cl)cc1 (configuration not stated)
inactive: activity, negative = cell killing [1, 8] 0.2% | activity, negative = cell killing [1, 9] -15.4% | activity, negative = cell killing ([1]; at 21.2 µM (top of the series), tumour line D) -22.6% | Potency (astro)

CCOC(=O)c1c[nH]c2cc(OCC(C)C)c(OCC(C)C)cc2c1=O
inactive: activity, negative = cell killing [1, 4] -9.16% | activity, negative = cell killing [1, 5] -17.4% | activity, negative = cell killing [1, 7] -29.7% | Potency (astro)

CN(Cc1ccccc1)Cc1ccccc1
inactive: activity, negative = cell killing [1, 4] -11.4% | activity, negative = cell killing [1, 5] 6.3% | activity, negative = cell killing [1, 6] -21.1% | Potency (astro)

[O]=[Bi][O]C(=O)[O][Bi]=[O]
inactive: activity, negative = cell killing [1, 4] -5.84% | activity, negative = cell killing [1, 5] -17.8% | activity, negative = cell killing [1, 6] 0.454% | Potency (astro)

Cc1ccc(C(C)(C)c2ccc(C)cc2)cc1
inactive: activity, negative = cell killing [1, 4] -5.24% | activity, negative = cell killing [1, 5] -1.07% | activity, negative = cell killing [1, 6] -10.1% | Potency (astro)

CC1=CC(=O)NS(=O)(=O)O1
inactive: activity, negative = cell killing [1, 4] -5.56% | activity, negative = cell killing [1, 5] 0.134% | activity, negative = cell killing [1, 6] -19.5% | Potency (astro) | max response [2] 4.96% and 0.0631% | outcome [3]

CC(C)=CCC/C(C)=C/C=C/C(C)=C/C=C/C(C)=C/C=C/C=C(C)/C=C/C=C(C)/C=C/C=C(\C)CCC=C(C)C
inactive: activity, negative = cell killing [1, 4] -10.4% | activity, negative = cell killing [1, 5] -12.4% | activity, negative = cell killing [1, 6] 14.8% | Potency (astro)

CCCCCCCCCCCCCCCCCC(=O)OCC(C)O (configuration not stated)
inactive: activity, negative = cell killing [1, 4] -18.7% | activity, negative = cell killing [1, 5] -0.865% | activity, negative = cell killing [1, 7] -14.9% | Potency (astro)

O=C(NNCS(=O)(=O)O)c1ccncc1
inactive: activity, negative = cell killing [1, 4] -4.21% | activity, negative = cell killing [1, 7] -67.1% | Potency (astro)

NCCO/C=C/[C@H](N)C(=O)O
inactive: activity, negative = cell killing [1, 4] -6.64% | activity, negative = cell killing [1, 5] 5.28% | activity, negative = cell killing [1, 6] 26.3% | Potency (astro) | max response [2] -1.31%

O=C1CC[C@@H](C(=O)N[C@H]2C[C@@H]2c2ccccc2)N1
inactive: activity, negative = cell killing [1, 4] -8.87% | activity, negative = cell killing [1, 5] -2.23% | activity, negative = cell killing [1, 6] 4.74% | Potency (astro)

CCCCCCCCCC(=O)NO
inactive: activity, negative = cell killing [1, 4] -14.3% | activity, negative = cell killing [1, 6] -21.2% and 7.01% | Potency (astro)

N=C(N)c1ccc(/C=C/c2ccc(C(=N)N)cc2O)cc1
inactive: activity, negative = cell killing [1, 4] -18.3% | activity, negative = cell killing [1, 5] -9.46% | activity, negative = cell killing [1, 6] -14.7% | Potency (astro)

OC[C@H]1O[C@@](CO)(O[C@H]2O[C@H](CO)[C@@H](O)[C@H](O)[C@H]2O)[C@@H](O)[C@@H]1O
inactive: activity, negative = cell killing [1, 4] -5.09% | activity, negative = cell killing [1, 5] -14.4% | activity, negative = cell killing [1, 6] -22.3% | Potency (astro) | max response [2] 1.07% | outcome [3]

CN[C@@H]1[C@@H](O)[C@@H](O[C@@H]2[C@@H](O)[C@H](OC3OC(CN)=CCC3N)[C@@H](N)C[C@H]2N)OC[C@]1(C)O (some centres not stated)
inactive: activity, negative = cell killing [1, 8] 5.74% | activity, negative = cell killing [1, 9] -6.65% | activity, negative = cell killing ([1]; at 21.3 µM (top of the series), tumour line A) -25.4% | Potency (astro)
